# Rows were chosen to be rich in hits. Some 21% of all compounds tested hit in one or more screens of this group.
# AMA1 RON2 block: inhibitors of Plasmodium falciparum AMA1-RON2 interaction; AlphaScreen AMA1-biotinylated RON2 peptide binding; Potency, µM (series often up to 58.2 µM), for the others: at the top dose activity change, negative = inhibition, most hits filed as inhibitors; 360,000 compounds, 0.2% hits; AID 720542;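 further: potency means the concentration at half of the fitted maximal effect; 0% = vehicle wells and -100% = peptide control; nearly all actives have a fitted effect of over 45% in size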
#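 AMA1 (3D7) with his tag at 25 nM final met compounds first, then biotinylated RON2 peptide at 25 nM; detection used donor plus acceptor beads, 10 µg/mL apiece, read by AlphaScreen after 30 min at room temperature.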
# CHX counter: affects cycloheximide protein synthesis inhibition readout, counter-screen; 300,000 compounds, 12% hits; cell reporter, cycloheximide protein synthesis inhibition counterscreen; max response, %; in the data active means max response mostly above about 13%, no sharp cut-off; inactive means mostly below about 14%; further: read at 38.3 µM for the half of the compounds with a filed dose; 0% is about no effect
# Shiga toxin inh: inhibitors of Shiga toxin in Vero cells; Vero cells, Shiga toxin protein synthesis inhibition reporter; inhibition, % at 38.7 µM; 290,000 compounds, 9.2% hits; in the data active means inhibition mostly above about 28%, no sharp cut-off; inactive means mostly below about 43%; further: 0% is about no effect
# HCV inh: blocks hepatitis C virus | Huh7.5.1 HCVcc-Cre infection, luciferase reporter, 44 h | Potency, µM (titrated, usually from 41.8 µM), without a hit: at the highest dose activity change, negative = inhibition, usual class: inhibitors | 340,000 compounds, 3.4% hits | AID 651820; further: potency means the concentration at half of the fitted maximal effect; on the % scale 0 is the no-effect control and ±100 the full control effect
#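 Cells seeded at 1,000/well and cultured 4 h, then compounds added followed by HCVcc-Cre virus (~0.5 moi). After 44 h further culture, luciferase substrate was added, plates held 15 min at room temperature, and luminescence read for 15 sec.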
# Pf growth 48h: P. falciparum growth inhibition at 48 hours (one generation); P. falciparum luciferase growth in erythrocytes, 48 h; Potency, µM (doses to about 28.7 µM), for the others: at the top dose activity change, negative = inhibition, actives largely listed as inhibitors; 310,000 compounds, 5.9% hits; further: potency means the concentration at half of the fitted maximal effect; on the % scale 0 is the no-effect control and ±100 the full control effect
#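 In quantitative HTS format, infected erythrocytes bearing luciferase-reporter parasites were treated for a single generation at 37 C. Luminescence after adding detection reagent served as the growth measure.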
# Pf growth 96h: P. falciparum growth inhibition at 96 hours; P. falciparum luciferase reporter growth, 96 h; Potency, µM (highest dose often 28.7 µM), inactives show top-dose activity change, negative = inhibition, hits mostly inhibitors; 320,000 compounds, 6.9% hits; AID 504834; further: potency means the concentration at half of the fitted maximal effect; on the % scale 0 is the no-effect control and ±100 the full control effect
#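 P. falciparum expressing integrated firefly luciferase grown in erythrocytes (2% hematocrit, 0.05% parasitemia final) with compounds for 96 hours at 37 C, 5% CO2. Growth inhibition read as loss of luminescence after adding luciferase detection reagent.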
# Active calls of the source: *; ? = inconclusive; nt = no result given; + = active, no number; [ ] = another dose, or the depositor's remark. Unless noted, the call rests on the fitted dose curve; in most records, active means well fitted curve in the direction sought with a large enough effect; inconclusive means small, poorly fitted or top-dose-only effect, or another doubt; inactive means no such curve, though single readings can be large; an effect the other way counts as inactive or inconclusive.
SMILES,AMA1 RON2 block,CHX counter,Shiga toxin inh,HCV inh,Pf growth 48h,Pf growth 96h
COc1cccc(NC(=S)Nc2ccc(Br)cc2Cl)c1,47.9%,19.6*,31.9,-16.0%,18.5%,14.4%
Cc1oc(-c2ccc(Cl)cc2)nc1CN1CCC(C(=O)NCc2cccnc2)CC1,-3.8%,7.6,4.9,14.1µM*,-35.6%,0.0%
Cc1csc(NC(=O)/C=C/c2ccco2)n1,-17.0%,25.2*,34.7*,14.3%,253.7%,184.0%
CCc1ccc2c(c1)cc(C)c1nnc(SCC(=O)Nc3cc(OC)c(OC)cc3C(=O)O)n12,1.9%,-0.8,-11.7,1.1%,12.6%,-12.4%
CC(NC(=O)c1ccco1)c1nc(-c2ccccc2Cl)no1 (centres undefined),-7.0%,4.3,-2.1,29.0%,10.5%,?
Cc1ccc(C(=O)Nc2ccncc2)c(Cl)c1,-12.1%,2.0,22.4,?,4.2%,?
Cc1ccc(Cn2c(CN(C)Cc3ccccc3)nc3c2c(=O)n(C)c(=O)n3C)cc1,16.6%,1.9,-14.5,?,?,nt
OC(c1ccc(F)c(F)c1)c1ncc(-c2cccc(F)c2)[nH]1 (centres undefined),-12.0%,nt,nt,nt,nt,nt
C=CCn1c(=NC(=O)c2cccs2)sc2cccc(OC)c21,3.4%,28.2*,52.8*,?,?,?
Cc1ccc(NC(=O)/C=C/c2ccco2)cc1S(=O)(=O)N1CCCCCC1,-6.8%,nt,nt,2.82µM*,nt,nt
CSc1cccc(NC(=O)c2cnn3ccccc23)c1,0.0%,45.4*,76.4*,-13.5%,370.5%,472.0%
Cc1ccc2c(c1)sc(-c1ccc(N(C)C)cc1)[n+]2C,-7.9%,77.2*,+,3.55µM*,0.0%,?
CC1=C(C(=O)OC2CCCCC2)C(c2ccc(F)cc2)NC(=O)N1 (centres undefined),0.0%,-4.5,-3.9,-9.2%,4.1%,9.28µM*
COc1ccc(NC(=O)C2CCCC2)cc1,-8.2%,9.6,22.4,22.7%,28.9%,?
CC(=O)Nc1sc(/C(C#N)=C/c2ccc(Cl)c(Cl)c2)nc1-c1ccc(C)cc1,35.9%,-2.2,-5.7,-29.7%,33.3%,-6.0%
Cc1ccc(NC(=O)CCNC(=O)c2ccccc2Cl)nc1,-5.5%,4.6,13.6,12.6%,6.3%,?
COc1cc(-c2nc3ccc(C)cn3c2Nc2ccc3c(c2)OCCO3)ccc1O,?,13.0,1.7,6.7%,11.7µM*,13.1µM*
O=[N+]([O-])c1cccc(N/N=C/c2ccc(N3CCOCC3)cc2)c1,?,49.8*,80.4*,?,67.1%,32.6%
CSc1ccccc1NC(=O)c1onc(C)c1Cl,1.2%,-5.1,2.7,-12.7%,nt,?
N#Cc1ccc(-c2cccnc2)nc1SCC(=O)Nc1sc2c(c1C#N)CCC2,-12.8%,5.4,-15.3,?,?,1.47µM*
CN(C)S(=O)(=O)c1ccc2nc(NC(=O)c3cccnc3)sc2c1,0.5%,28.7*,106.9*,-4.9%,-4.1%,?
CCN(CC)CCOC(=O)/C=C/c1ccccc1,-2.2%,5.8,7.1,6.6%,56.9%,81.2%
CO/N=C/c1ccc(N2CCN(C(=O)c3ccc(F)cc3)CC2)c([N+](=O)[O-])c1,-11.0%,0.3,-14.2,14.1µM*,?,?
CNC(=O)c1ccsc1NC(=O)c1ccc2c(c1)CCCC2,2.2%,23.4*,34.9,?,132.7%,162.7%
COc1cccc(C(=O)NN2CCOCC2)c1,0.0%,nt,nt,14.0%,nt,nt
Cc1ccccc1N1CCN(S(=O)(=O)CC23CCC(CC2NC(=O)C(N)CCS(C)(=O)=O)C3(C)C)CC1 (centres undefined),nt,-2.4,-10.8,nt,nt,nt
Cc1ccc(CN2CCN(C3CCOCC3)CC2CCO)cc1 (centres undefined),9.2%,0.4,2.9,21.1%,28.5%,?
O=C(/C=C/c1ccc(Cl)cc1Cl)NCc1ccncc1,11.8%,29.8*,57.8,-22.6%,?,11.7µM*
CCOc1cccc(=O)c2c(C)n(C)c(C)c12,-21.5%,-1.4,-15.2,?,?,?
CC(C)c1ccccc1OCCCCCNCCO,8.3%,11.1,12.9,?,4.15µM*,4.15µM*
